Reference: PubChem BioAssay (NCATS)
“And” between values parts separate entries of the source, which are not always exact repeats. Equal entries are not always repeated. Records with an inconclusive call do not appear. The source made the active and inactive calls. Unless noted, calls follow the shape of the dose curve; as a rule, active = well fitted curve in the direction sought with a large enough effect; inconclusive = small, poorly fitted or top-dose-only effect, or another doubt; inactive = no such curve, though single readings can be large; an effect the other way counts as inactive or inconclusive.

What was measured:
[1] = tested on: C33A; test: Primary qHTS to identify gynecologic anti-cancer compounds using libraries of approved drugs and bioactive compounds (AID 1345084); settings: Gynecologic cancer cell panel viability, ATPlite luminescence, 48 h; series mostly up to 57.5 µM; also: nearly all actives have a fitted effect of over 55% in size; also: potency is read from the fitted curve at half-maximal effect
How it was run: (§1)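 Cell viability after 48 h drug treatment, ATPlite luminescence readout; five doses.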

[2] = tested on: CAOV3; test: as above; settings: Gynecologic cancer cell panel viability, ATPlite luminescence, 48 h; series mostly up to 57.5 µM
How it was run: as §1

[3] = tested on: CASKI; test: as above; settings: Gynecologic cancer cell panel viability, ATPlite luminescence, 48 h; series mostly up to 57.5 µM
How it was run: as §1

[4] = tested on: Es-2; test: as above; settings: Gynecologic cancer cell panel viability, ATPlite luminescence, 48 h; series mostly up to 57.5 µM
How it was run: as §1

[5] = tested on: HeLa; test: as above; settings: Gynecologic cancer cell panel viability, ATPlite luminescence, 48 h; series mostly up to 57.5 µM
How it was run: as §1

[6] = tested on: Hek293T; test: as above; settings: Gynecologic cancer cell panel viability, ATPlite luminescence, 48 h, control line for the selectivity index; series mostly up to 57.5 µM
How it was run: as §1

[7] = tested on: JEG-3; test: as above; settings: Gynecologic cancer cell panel viability, ATPlite luminescence, 48 h; series mostly up to 57.5 µM
How it was run: as §1

[8] = tested on: OV90; test: as above; settings: Gynecologic cancer cell panel viability, ATPlite luminescence, 48 h; series mostly up to 57.5 µM
How it was run: as §1

[9] = tested on: PA-1; test: as above; settings: Gynecologic cancer cell panel viability, ATPlite luminescence, 48 h; series mostly up to 57.5 µM
How it was run: as §1

[10] = tested on: SKOV3; test: as above; settings: Gynecologic cancer cell panel viability, ATPlite luminescence, 48 h; series mostly up to 57.5 µM
How it was run: as §1

[11] = tested on: Tov-21-G; test: as above; settings: Gynecologic cancer cell panel viability, ATPlite luminescence, 48 h; series mostly up to 57.5 µM
How it was run: as §1

[12] = tested on: Tov112D; test: as above; settings: Gynecologic cancer cell panel viability, ATPlite luminescence, 48 h; series mostly up to 57.5 µM
How it was run: as §1

[13] = Drug repurposing screens with cells derived from glioblastoma tumor samples (AID 1345199); settings: GBM patient neurospheres viability, ATP luminescence, 48 h; also: nearly all actives have a fitted effect of over 40% in size; also: potency is read from the fitted curve at half-maximal effect; as to activity, negative = cell killing: % is scaled to controls: 0 for no effect and ±100 for the full control effect
How it was run: (§2)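 Primary testing used CD133+ neurospheres from four GBM patients, seven concentrations, 48 h exposure and ATP-based viability; confirmation added three slower-growing patient lines.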

[14] = tested on: astro; test: as above; settings: viability, ATP luminescence, 48 h; series mostly up to 45.9 µM
How it was run: as §2

[15] = qHTS assay to identify inhibitors of the type 1 interferon - major histocompatibility complex class I in skeletal muscle: Counter screen cell viability and HiBit confirmation (AID 1347412); settings: iHSKM muscle cells + IFN-b, HiBiT or CellTiter-Glo, 24 h; also: nearly all actives have a fitted effect of over 60% in size; also: potency is read from the fitted curve at half-maximal effect; as to activity change, negative = inhibition: % is scaled to controls: 0 for no effect and ±100 for the full control effect
How it was run: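 After 24 h with human IFN-beta (4 ng/ml) and compound titrations (top 46 uM final, 1:3, 12 points), HLA-B HiBit myoblasts were lysed for either Nano-Glo HiBiT luminescence or CellTiter Glo viability on paired plates.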

[16] = qHTS assay for small molecule activators of the human pregnane X receptor (PXR) signaling pathway (AID 720659; call rule not given here; also: 0% is about no effect)
[17] = target: Nuclear receptor subfamily 1 group I member 2 (Rattus norvegicus) (UniProt Q9R1A7); test: qHTS assay for small molecule activators of the rat pregnane X receptor (rPXR) signaling pathway (AID 651751; call rule not given here; also: 0% is about no effect); settings: rPXR reporter cells, luciferase (One-Glo), 24 h
[18] = at 45.9 µM (top of the series), tumour line D
[19] = at 46.1 µM (top of the series), tumour line C
[20] = at 45.9 µM (top of the series), tumour line B
[21] = at 46 µM (top of the series), tumour line A
[22] = at 20 µM (top of the series), tumour line C
[23] = at 21.2 µM (top of the series), tumour line B
[24] = at 21.2 µM (top of the series), tumour line D
[25] = at 21.3 µM (top of the series), tumour line A

Chain of Nuclear receptor subfamily 1 group I member 2 (Rattus norvegicus) (Q9R1A7 whole entry, looked up): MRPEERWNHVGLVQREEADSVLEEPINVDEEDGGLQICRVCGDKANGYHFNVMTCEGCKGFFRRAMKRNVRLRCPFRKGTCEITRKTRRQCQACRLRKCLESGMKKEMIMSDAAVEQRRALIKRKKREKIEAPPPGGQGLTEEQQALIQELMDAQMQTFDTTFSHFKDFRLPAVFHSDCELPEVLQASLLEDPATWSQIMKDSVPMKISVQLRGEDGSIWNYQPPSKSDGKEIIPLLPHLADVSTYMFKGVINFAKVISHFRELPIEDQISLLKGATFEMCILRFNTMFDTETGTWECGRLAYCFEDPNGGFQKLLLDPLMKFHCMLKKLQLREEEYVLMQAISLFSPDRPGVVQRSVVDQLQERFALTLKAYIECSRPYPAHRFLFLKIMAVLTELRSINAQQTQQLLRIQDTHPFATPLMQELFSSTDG

COc1ccc(C(=O)CC(=O)c2ccc(C(C)(C)C)cc2)cc1
inactive: Potency [1] | Potency [2] | Potency [3] | Potency [4] | Potency [5] | Potency [6] | Potency [7] | Potency [8] | Potency [9] | Potency [10] | Potency [11] | Potency [12] | activity, negative = cell killing [13, 18] -26.5% | activity, negative = cell killing [13, 19] 3.24% | Potency [14]

COc1ccc(-c2ccc3cc(C(=O)O)ccc3c2)cc1C12CC3CC(CC(C3)C1)C2
inactive: Potency [1] | Potency [2] | Potency [3] | Potency [4] | Potency [5] | Potency [6] | Potency [7] | Potency [8] | Potency [9] | Potency [10] | Potency [11] | Potency [12] | Potency [14]

CC(=O)Oc1ccccc1C(=O)Nc1ncc([N+](=O)[O-])s1
active: Potency [14] 5.01 µM | Potency ([15]; HiBiT) 14 µM
inactive: Potency [1] | Potency [2] | Potency [3] | Potency [7] | Potency [8] | Potency [11] | Potency [12] | activity change, negative = inhibition ([15]; Viability, at 45.9 µM (top of the series)) -5.7%

CC(N)C12CC3CC(CC(C3)C1)C2 (stereo not given)
inactive: Potency [1] | Potency [2] | Potency [3] | Potency [4] | Potency [5] | Potency [6] | Potency [7] | Potency [9] | Potency [10] | Potency [11] | Potency [12] | activity, negative = cell killing [13, 20] -2.45% | activity, negative = cell killing [13, 18] -5.43% | activity, negative = cell killing [13, 19] 5.06% | Potency [14]

Cn1nnc2c(C(N)=O)ncn2c1=O
inactive: Potency [1] | Potency [2] | Potency [3] | Potency [4] | Potency [6] | Potency [7] | Potency [8] | Potency [9] | Potency [10] | Potency [11] | Potency [12] | activity, negative = cell killing [13, 20] -3.24% | activity, negative = cell killing [13, 18] -16.1% | activity, negative = cell killing [13, 21] -21.4% | activity, negative = cell killing [13, 19] -14.3%

CNS(=O)(=O)Cc1ccc2[nH]cc(CCN(C)C)c2c1
inactive: Potency [1] | Potency [2] | Potency [3] | Potency [4] | Potency [5] | Potency [6] | Potency [7] | Potency [8] | Potency [9] | Potency [11] | Potency [12] | activity, negative = cell killing [13, 20] 2.54% | activity, negative = cell killing [13, 18] -2.5% | activity, negative = cell killing [13, 21] -14% | activity, negative = cell killing [13, 19] 0.932%

CN(C)c1ccc(C(=C2C=CC(=[N+](C)C)C=C2)c2ccc(N(C)C)cc2)cc1
inactive: outcome [16]
active: Potency [1] 10 µM | Potency [2] 1.41 µM | Potency [3] 1.12 µM | Potency [4] 1.78 µM | Potency [5] 2 µM | Potency [7] 14.1 µM | Potency [9] 0.447 µM | Potency [10] 0.316 µM | Potency [11] 1.78 µM | Potency [12] 2 µM | Potency ([15]; HiBiT) 9.91 µM | Potency ([15]; Viability) 9.91 µM

CC[C@H](C)C(=O)O[C@H]1C[C@@H](C)C=C2C=C[C@H](C)[C@H](CC[C@@H]3C[C@@H](O)CC(=O)O3)[C@H]21
inactive: Potency [1] | Potency [2] | Potency [3] | Potency [4] | Potency [6] | Potency [7] | Potency [8] | Potency [9] | Potency [10] | Potency [11] | Potency [12]

Cc1ccnc2c1NC(=O)c1cccnc1N2C1CC1
inactive: Potency [1] | Potency [2] | Potency [3] | Potency [4] | Potency [5] | Potency [6] | Potency [7] | Potency [8] | Potency [9] | Potency [11] | Potency [12] | activity, negative = cell killing [13, 20] -8.19% | activity, negative = cell killing [13, 18] 4.3% | activity, negative = cell killing [13, 21] -21.5% | activity, negative = cell killing [13, 19] -3.33% | Potency [14] | max response [17] -6.61% | outcome [16]

CC(C)(C)NC(=O)[C@H]1CC[C@H]2[C@@H]3CC[C@H]4NC(=O)C=C[C@]4(C)[C@H]3CC[C@]12C
active: Potency [10] 12.6 µM
inactive: Potency [1] | Potency [2] | Potency [3] | Potency [4] | Potency [5] | Potency [6] | Potency [7] | Potency [9] | Potency [11] | Potency [12] | activity, negative = cell killing [13, 22] -3.62% | activity, negative = cell killing [13, 23] -10.8% | activity, negative = cell killing [13, 24] -2.64% | activity, negative = cell killing [13, 25] -15%

CC(=O)CC(c1ccccc1)c1c(O)c2ccccc2oc1=O (stereo not given)
inactive: Potency [1] | Potency [2] | Potency [3] | Potency [4] | Potency [5] | Potency [6] | Potency [7] | Potency [8] | Potency [11] | Potency [12] | activity, negative = cell killing [13, 20] -11.1% and -14.3% | activity, negative = cell killing [13, 18] 1.21% and -22.4% | activity, negative = cell killing [13, 21] -22% | activity, negative = cell killing [13, 19] -1.82% and -1.98% | Potency [14] | max response [17] 2.18% | outcome [16]

NC(=O)c1cccnc1
inactive: Potency [1] | Potency [3] | Potency [4] | Potency [5] | Potency [6] | Potency [7] | Potency [8] | Potency [9] | Potency [10] | Potency [11] | Potency [12] | activity, negative = cell killing [13, 20] -7.44% | activity, negative = cell killing [13, 18] -0.242% | activity, negative = cell killing [13, 21] -16% | activity, negative = cell killing [13, 19] 4.44%

C[C@@H]1C[C@H]2[C@@H]3CCC4=CC(=O)C=C[C@]4(C)[C@@]3(Cl)[C@@H](O)C[C@]2(C)[C@@]1(OC(=O)c1ccco1)C(=O)CCl
inactive: Potency [1] | Potency [2] | Potency [3] | Potency [5] | Potency [8] | Potency [9] | Potency [10] | Potency [11] | Potency [12] | activity, negative = cell killing [13, 22] 13.7% | activity, negative = cell killing [13, 23] -9.13% | activity, negative = cell killing [13, 24] -9.21% | activity, negative = cell killing [13, 25] -28.2%
